Source: PubChem BioAssay AID485317 (Broad Institute, 2010)
About 11,000 (3.8%) of roughly 290,000 compounds were called active. The sample holds actives, similar compounds and a random draw of the others, so the mix is not that of the screen. Values without a mark were called inactive.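 The calls were made as follows: active = mean replicate inhibition above about 79%, with every replicate also reaching it (limit read from the data); inconclusive = only one of the two criteria met; inactive = mean below limit and not every replicate reaching it.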

Biological target: FAD-linked sulfhydryl oxidase ALR (Homo sapiens) (UniProt P55789)
Sequence (P55789 whole entry, looked up): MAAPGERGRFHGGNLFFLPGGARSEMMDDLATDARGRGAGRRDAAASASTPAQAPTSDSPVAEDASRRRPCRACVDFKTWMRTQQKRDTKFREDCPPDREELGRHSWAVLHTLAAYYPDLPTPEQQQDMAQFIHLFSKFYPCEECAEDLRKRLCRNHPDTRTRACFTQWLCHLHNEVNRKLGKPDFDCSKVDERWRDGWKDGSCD
Test: inhibitors of human ALR sulfhydryl oxidase, primary screen, biochemical, H2O2 detection, HRP-luminol luminescence, single point (AID 485317)
Details: purified ALR, DTT oxidation, active compounds read high, concentration not given here

SMILES	inhibition
Cc1ccc(NC(=O)CSCC(=O)Nc2sccc2C#N)cc1	98.7% (active)
CCOc1cc(/C=C2\SC(N3CCCCC3)=NC2=O)ccc1O	85.2% (active)
O=c1cc(CO)oc(C(Nc2cccc(C(F)(F)F)c2)c2ccccn2)c1O (stereo not drawn)	52.2%
O=C(C1Cc2ccccc2CN1C(=O)c1ccco1)N1CCN(c2ccccc2)CC1 (stereo not drawn)	50.3%
C[C@@H]1CN([C@@H](C)CO)C(=O)c2cc(NC(=O)C3CC3)ccc2O[C@H]1CN(C)C	1.71%
CC1CCN(C2=NC(=O)/C(=C/c3ccc(O)cc3)S2)CC1	98.6% (active)
NCCCCCC(=O)N/N=C/c1ccc2nccnc2c1	0.997%
O=C(O)c1cc(S(=O)(=O)Nc2ccc3cn[nH]c3c2)ccc1Br	42.7%
Cc1c(OC(C)C(=O)N[C@@H](Cc2ccccc2)C(=O)O)ccc2c3c(c(=O)oc12)CCCC3 (stereo partly drawn)	86.8% (active)
COc1ccc(-c2cn[nH]c2-c2ccc(OC)cc2)cc1	0.7%
Cc1ccc(COC(=O)CN2C(=O)NC3(CCCC3)C2=O)cc1	-0.909%
Cc1ccc(C(=O)NCCNC(=O)c2ccccc2)cc1	-3.69%
Cc1cc(-c2n[nH]c(=S)n2/N=C/c2ccco2)n[nH]1	-0.903%
C=CCn1c(C2CC(=O)N(c3ccc(C)cc3)C2)nc2ccccc21 (stereo not drawn)	87.3% (active)
COc1cccc(OCCOc2cccc(/C=N/n3cnnc3)c2)c1	-9.36%
Cc1ccc(S(=O)(=O)NCCC(=O)OCC(=O)N(C)c2ccccc2)cc1	-0.745%
Cc1cc(NC(=O)CSc2nc(=O)cc(N)n2-c2ccc(F)cc2)no1	-1.5%
COc1ccc(-c2cc(C(F)(F)F)nc(SCCC(=O)NCc3ccco3)n2)cc1	96.7% (active)
Cc1ccccc1NC(=O)C(C)OC(=O)CCC(=O)N(CC(C)C)c1c(N)n(CC(C)C)c(=O)[nH]c1=O (stereo not drawn)	-8.82%
COc1ccc(C(=O)N2CCN(c3ccc(C(C)=O)cc3F)CC2)cc1S(=O)(=O)NC1CC1	2.33%
COc1cc(C(=O)NCC(=O)N2CC=C(c3ccccc3)CC2)cc(OC)c1OC	3.4%
O=C1NC[C@@H](c2ccccc2)OC(=O)[C@H](Cc2ccc(F)cc2)CC/C=C/C[C@H]1CC(=O)N(CCO)Cc1ccccc1	-7.53%
CC(=O)Nc1cccc(-c2nc3ccccc3s2)c1C	-21%
Cc1noc(C)c1COc1ccccc1C(=O)N(C)CC(=O)Nc1cccc(F)c1	-3.03%

SMILES	inhibition
Cc1cc(C(=O)CC#N)c(C)n1-c1c(C)n(C)n(-c2ccccc2)c1=O	14.7%
COc1cc(/C=C(\C#N)c2nc3c(s2)CC(C)CC3)ccc1O (stereo not drawn)	70%
O=C(NCCS(=O)(=O)N1CCN(c2ccccc2)CC1)c1ccco1	4.33%
O=c1[nH]c(-c2ccccc2)c(-c2ccccc2)[nH]1	98.6% (active)
CCCCn1c(N)c(N(CCOC)C(=O)c2cccc(S(=O)(=O)N(C)c3ccccc3)c2)c(=O)[nH]c1=O	-2.15%
COc1cccc(-c2nc(CS(=O)(=O)CC(=O)NCCc3ccc(OC)c(OC)c3)c(C)o2)c1	46.6%
Oc1ccc(N=Nc2nccs2)c(O)c1	83.1% (active)
O=C(c1ccco1)N1CCN(c2cccc(Cl)c2)CC1	12.7%
O=C1C=C(c2cccc(Cl)c2)C[C@@H](c2ccc(F)cc2)C1	-8.67%
Cc1cc(NC(=O)COC(=O)/C=C/c2ccc(C)o2)no1	-2.34%
COc1ccc2nc3n(c(=O)c2c1)-c1cc(C)ccc1C(=O)NC3Cc1ccc(O)cc1 (stereo not drawn)	-1.57%
COc1ccc(N2CCN(C(=O)CNC(=O)c3ccc(C(C)(C)C)cc3)CC2)cc1	-2.48%
COc1ccc(CCNC(=O)COC(=O)C2CC2C)cc1 (stereo not drawn)	5.1%
COc1ccc(S(=O)(=O)NCCCc2ccccc2)cc1	-2.65%
CCN(CC)S(=O)(=O)c1ccc2[nH]c(=O)cc(C(=O)N(C)C3CCS(=O)(=O)C3)c2c1 (stereo not drawn)	-1.56%
Cc1ccc(S(=O)(=O)N2CCN(C(=O)Cc3sc(C)nc3-c3ccc(F)cc3)CC2)c(C)c1	-12.2%
Cc1ccccc1N1CC(C(=O)Nc2ccc3c(c2)OCO3)CC1=O (stereo not drawn)	-35.2%
O=Cc1cn(Cc2ccccc2)nc1-c1cccnc1	-2.35%
CCOC(=O)c1c(-c2ccccc2)oc2cc(Br)c(O)cc12	13.2%
COc1ccc(CNC(=O)C2CCCC2)cc1	-0.518%
CC(C)(C)NCc1cc(Br)ccc1OC1CCCC1	-4.37%
Cc1nnc(SCC(=O)N2CCN(c3ccccc3)CC2)n1-c1ccccc1	46.1%
O=C(Nc1ccccc1C(=O)O)c1ccc(N2C(=O)C3CC=CCC3C2=O)cc1 (stereo not drawn)	2.58%
S=c1[nH]nc(-c2cc(-c3ccsc3)n[nH]2)n1-c1ccccc1	67.2%

SMILES	inhibition
Cn1c(CC(=O)Nc2ccccc2)nnc1SCC(=O)c1ccccc1	-3.26%
COc1cc(OC)cc(C(=O)NCC(=O)OCC(=O)NC(C)CCc2ccccc2)c1 (stereo not drawn)	-4.51%
O=C1C=C(c2cc(C(F)(F)F)cc(C(F)(F)F)c2)C[C@@H](c2ccc3c(c2)OCO3)C1	-3.13%
Cc1onc(C(=O)NN)c1-c1csc(COc2ccccc2)n1	-2.47%
CN(c1ccccc1)c1ccc(/C=c2\s/c(=C(/C#N)C(=O)C(C)(C)C)n(Cc3ccco3)c2=O)cc1	-25.2%
COC(=O)c1cccc(C(=O)N2CCCC(Nc3ccc4c(c3)OCCO4)C2)c1 (stereo not drawn)	93.9% (active)
Cn1ccnc1SCC(=O)Nc1ccc2c(c1)OCCO2	47.8%
Cc1ccc(CS(=O)(=O)c2ncc(Cl)c(C(=O)Nc3nnc(C)s3)n2)cc1	97.5% (active)
NS(=O)(=O)c1ccc(NC2=CC(c3ccc(F)cc3)N(c3ccc(S(N)(=O)=O)cc3)C2=O)cc1 (stereo not drawn)	97.6% (active)
COc1ccc(C(=O)NCC(=O)N/N=C/c2ccc([N+](=O)[O-])s2)cc1OC	-29.5%
Cc1ccc(-c2cc(C(=O)NC3CCN(Cc4ccccc4)CC3)c3ccccc3n2)cc1	1.58%
COc1cnn(-c2ccc([N+](=O)[O-])cc2)c(=O)c1Cl	4%
CN(C)c1ccc(/C=N/Nc2cc(N3CCOCC3)nc(N3CCOCC3)n2)cc1	98.8% (active)
COc1ccc(S(=O)(=O)Nc2ccc(O)c(Sc3nc4ccccc4s3)c2)cc1	17.5%
COc1cc(/C=C/C(=O)OCC(=O)NC2CC2)cc(OC)c1OC	-0.461%
CCCN(C(=O)c1nc2nccc(C)n2n1)c1c(N)n(Cc2ccccc2)c(=O)[nH]c1=O	1.52%
Cc1nc(SCC(=O)c2ccccc2)c([N+](=O)[O-])[nH]1	97.8% (active)
COc1ccc(-c2c(C#Cc3ccsc3)c3cc(-c4ccc(CN5CCOCC5)cc4)ccc3n2C)cc1	-4.78%
COc1ccc(C(=O)NCc2ccccc2C)cc1S(=O)(=O)NC1CCCC1	-15.1%
CCOc1ccc(NC(=O)c2ccc(NC(=O)COC(=O)c3ccc(NC(=O)CC#N)cc3)cc2)cc1	1.83%
COc1cc(OC)cc(-c2cc3ccc(F)cc3cn2)c1	0.168%
CN(C)c1ccc(/C=N\S(=O)(=O)c2ccccc2)cc1	0.19%
CCCCCCCN=C(C)c1ccccc1O	-17.6%
OCC[C@H]1C[C@@H](O)[C@H](O)[C@@]2(OCCc3ccccc32)O1	-5.81%

SMILES	inhibition
O=C(NCC1CCCO1)c1cc2c([nH]c3ccccc32)c(-c2ccc(F)cc2)n1 (stereo not drawn)	96.9% (active)
CC(Oc1ccc(F)cc1)C(=O)Nc1cc(S(=O)(=O)N2CCOCC2)ccc1N1CCN(C)CC1 (stereo not drawn)	24.9%
CC(C)N(C(=O)CN1CCN(S(=O)(=O)c2ccc(Br)s2)CC1)C(C)C	-3.29%
CC(C)(C)OC(=O)C[C@H]1C/C=C\C[C@@H](CC(=O)N[C@H](CO)Cc2ccccc2)C(=O)NC[C@@H](c2ccccc2)OC1=O	-2.76%
CCCN1CCN(CCCNC(=O)CN2C(=O)COc3ccccc32)CC1	-3.58%
COCCNC(=O)CN1C(=O)CSc2ncccc21	95.3% (active)
CC12CCC(=O)N1C(C(=O)NCCN1C(=O)S/C(=C\c3ccccc3F)C1=O)CS2 (stereo not drawn)	-5.02%
CCOC(=O)C1CCN(CC(=O)Nc2ccc(OC)c(S(=O)(=O)N3CCCCC3)c2)CC1	-8.75%
COc1cc(/C=N/O)cc(Br)c1OS(=O)(=O)c1ccc(C)cc1	-15%
Cc1ccc(C2CC(=O)NC(SCC(=O)OCc3ccccc3)=C2C#N)o1 (stereo not drawn)	98.4% (active)
Nc1nc(-c2ccccc2)cc(-c2ccccc2)n1	-2.58%
CC(=O)Oc1cccc(N2C(=O)C3CC=C(Cl)CC3C2=O)c1 (stereo not drawn)	-19%
Cc1cccc(C(=O)NCCCN2CCCC2=O)c1	-1.37%
Cc1cccc(NS(=O)(=O)c2ccc(C)c(C(=O)NCc3cccnc3)c2)c1	-5.85%
Oc1[nH]c2ccc(Br)cc2c1N=Nc1nn[nH]n1	89.8% (active)
O=C(NCCCN1CCOCC1)c1cnn2c(-c3ccccc3)cc(-c3ccccc3)nc12	94.1% (active)
O=C(NCCCN1CCOCC1)c1ccccc1NS(=O)(=O)c1ccc(Br)cc1	-9.12%
O=C(Nc1ccc(S(=O)(=O)N2CCCCC2)cc1)C1CCN(C(=O)c2ccc(F)cc2)CC1	-0.325%
Cc1ccc(S(=O)(=O)CC(=O)Nc2nnc(C)s2)cc1	-1.7%
CC(=O)Nc1ccc(NC(=O)CSc2ncnc3c2cnn3Cc2ccccc2)cc1	-9.78%
Cc1ccc(N/N=C2\COC(C)(C)CC2=O)cc1	98.6% (active)
